According to PubChem BioAssay (NCATS):
Records with an inconclusive call do not appear. The source made the active and inactive calls. Calls follow the shape of the dose curve; as a rule, active = well fitted curve in the direction sought with a large enough effect; inconclusive = small, poorly fitted or top-dose-only effect, or another doubt; inactive = no such curve, though single readings can be large; an effect the other way counts as inactive or inconclusive. Peptide text beside a SMILES is read from it. * marks the point of attachment. AMC = Cc1cc(=O)oc2cc(N*)ccc12; Cbz = O=C(OCc1ccccc1)*

Tests used:
[1] = target: Cellular tumor antigen p53 (Homo sapiens) (UniProt P04637); assay: Primary qHTS for small molecule compounds that upregulate eGFP-tagged delta133p53alpha (in N-terminal) cells. (AID 2060322); conditions: NCI-H358 eGFP-delta133p53alpha fluorescence, 24 h; activation: stronger effect = higher value;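 also: 0% = DMSO vehicle and 100% = reference activator; nearly all actives have a fitted effect of over 75% in size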
In short: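 NCI-H358 cells pre-induced 24 h with 10 ng/ml doxycycline to express N-terminal eGFP-delta133p53alpha, then dosed 24 h at 37C without doxycycline; fixed, Hoechst-stained, GFP intensity by laser scanning cytometry, normalized to DMSO (0%) and 57.5 uM 5-azacytidine (100%).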

[2] = target: Aldehyde dehydrogenase, mitochondrial (Homo sapiens) (UniProt P05091); assay: qHTS for Inhibitors of the Aldehyde Dehydrogenase Family (ALDH2) Primary screen (AID 2061308); conditions: ALDH2 enzyme inhibition qHTS, 1536-well; series mostly up to 56 µM;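 also: plate controls were vehicle for no effect and reference inhibitor for full effect; nearly all actives have a fitted effect of over 55% in size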
[3] = target: Retinaldehyde dehydrogenase 3 (Homo sapiens) (UniProt P47895); assay: qHTS for Inhibitors of the Aldehyde Dehydrogenase Family (ALDH1A3) Primary screen (AID 2061315); conditions: ALDH inhibition qHTS; series mostly up to 56 µM;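 also: plate controls were DMSO vehicle for no effect and reference inhibitor for full effect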

Chain of Cellular tumor antigen p53 (Homo sapiens) (P04637 whole entry, looked up): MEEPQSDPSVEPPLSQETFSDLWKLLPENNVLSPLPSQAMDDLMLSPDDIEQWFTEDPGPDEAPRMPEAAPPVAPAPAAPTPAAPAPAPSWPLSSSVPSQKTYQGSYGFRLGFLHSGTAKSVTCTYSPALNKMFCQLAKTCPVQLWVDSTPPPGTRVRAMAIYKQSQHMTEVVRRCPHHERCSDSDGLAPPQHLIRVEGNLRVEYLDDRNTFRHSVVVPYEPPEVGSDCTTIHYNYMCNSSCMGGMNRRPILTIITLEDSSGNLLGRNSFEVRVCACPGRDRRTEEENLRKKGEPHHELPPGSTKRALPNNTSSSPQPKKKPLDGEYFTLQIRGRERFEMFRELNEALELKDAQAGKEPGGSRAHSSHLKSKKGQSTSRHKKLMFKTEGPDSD

CC(C)(OC1OC(CO)C(O)C(O)C1O)C1CCC(O)(CO)C2CC(=O)C(C)(O)C2C1 (stereo not given)
inactive: activation [1] 22.9% | Potency [2] | Potency [3]

Cc1cc2sc(NC(=O)Cc3ccccc3)nc2cc1Cl
inactive: activation [1] -6.25% | Potency [2] | Potency [3]

COC1C(O)C(OC2CCC3(C)C(CCC45CCC6C7(COC(=O)C7)OC4(O)C6(C)CCC35)C2)OC(C)C1OC1OC(CO)C(OC2OC(CO)C(O)C(O)C2O)C(O)C1O (stereo not given)
inactive: activation [1] 1.53% | Potency [2] | Potency [3]

CC1(C)OC(=O)C(OCC2CC2)=C1c1ccc(S(C)(=O)=O)cc1
inactive: activation [1] -2.33% | Potency [2] | Potency [3]

CC(=O)O[C@@H]1CC[C@@]2(C)[C@H](CC[C@@H]3[C@@H]2C[C@H](OC(C)=O)[C@]2(C)[C@@H](C(C)=O)CC[C@@H]32)C1
inactive: activation [1] 5% | Potency [2] | Potency [3]

Cc1ccccc1NC(=O)Nc1ccc(CC(=O)N(C)[C@@H](CC(C)C)C(=O)NCC[C@H](NC(=O)[C@@H]2CCCN2S(=O)(=O)c2cc(Cl)cc(Cl)c2)C(=O)O)cc1
inactive: activation [1] 1.67% | Potency [2] | Potency [3]

CC(/C=C/C1(O)C(C)(C)CC(O)CC1(C)O)OC1OC(CO)C(O)C(O)C1O (stereo not given)
inactive: activation [1] -5.34% | Potency [2] | Potency [3]

CCOC(=O)c1ccc(OCCN2C[C@H](O)[C@@H](O)[C@H](O)[C@H]2CO)cc1
inactive: activation [1] -6.33% | Potency [2] | Potency [3]

CC(=O)O[C@H]1[C@@]2(O)C[C@H](C)[C@H](OC(=O)c3ccccc3)[C@@H]2[C@@H](OC(=O)CO)[C@]2(OC(C)=O)C[C@H]3C(=O)C(C)(C)C[C@@H]3[C@@]1(C)[C@H]2OC(C)=O
inactive: activation [1] -6.25% | Potency [2] | Potency [3]

COC1=CC(=O)C[C@@H](C)[C@]12Oc1cc(OC)cc(OC)c1C2=O
inactive: activation [1] 4.58% | Potency [2] | Potency [3]

COc1cc2occc2c(O[C@@H]2O[C@H](CO)[C@@H](O)[C@H](O)[C@H]2O)c1CCC(=O)O
inactive: activation [1] 9.16% | Potency [2] | Potency [3]

O=C1CC[C@H](C(=O)N2CCCCC2)N1
inactive: activation [1] -6.33% | Potency [2] | Potency [3]

C[C@]12CCC[C@](C)(C(=O)O)C1CCC13C=C(CO)C(CCC12)C3 (stereo not given in full)
inactive: activation [1] -24.4% | Potency [2] | Potency [3]

CC(=O)[C@@H]1C[C@H](C(C)(C)O[C@@H]2O[C@H](CO)[C@@H](O)[C@H](O)[C@H]2O)CC[C@@]2(CO)OC(=O)C[C@@H]12
inactive: activation [1] -6.11% | Potency [2] | Potency [3]

CCC(C)(O)C(O)C(=O)OCc1ccc(O[C@@H]2O[C@H](CO)[C@@H](O)[C@H](O)[C@H]2O)c(OC)c1 (stereo not given in full)
inactive: activation [1] -5.36% | Potency [2] | Potency [3]

CC1(C)CCCC2(C)C(C(=O)O)=CCC12 (stereo not given)
inactive: activation [1] -24.4% | Potency [2] | Potency [3]

CC(=O)OC1(C)CC(O)C2(O)C=COC(OC3OC(CO)C(O)C(O)C3O)C12 (stereo not given)
inactive: activation [1] -16.8% | Potency [2] | Potency [3]

CC1NC(=O)CNC(=O)C(C(C)C)NC(=O)C2CCCN2C(=O)C(C(C)C)NC(=O)C(Cc2c[nH]c3ccccc23)NC1=O (stereo not given) (cyclo(GAWVPV); configuration not given here)
inactive: activation [1] 3.57% | Potency [2] | Potency [3]

C=C(C(=O)OC)C1C(O)CC2(C)C(O)CCC(=O)C2C1O (stereo not given)
inactive: activation [1] -15.3% | Potency [2] | Potency [3]

O=S(=O)(NC1CCNCC1)c1cc(S(=O)(=O)c2ccccc2)ccc1C(F)(F)F
inactive: activation [1] 5.25% | Potency [2] | Potency [3]

CC1CCCCCCCc2cc(O)cc(O)c2C(=O)O1 (stereo not given)
inactive: activation [1] -3.57% | Potency [2] | Potency [3]

CC(C)COc1ccc(CNC(=O)N(Cc2ccc(F)cc2)C2CCN(C)CC2)cc1
inactive: activation [1] -15.7% | Potency [2] | Potency [3]

Cc1cc(=O)oc2cc(NC(=O)[C@H](CCC(=O)O)NC(=O)[C@H](CC(C)C)NC(=O)[C@H](CC(C)C)NC(=O)OCc3ccccc3)ccc12 (Cbz-Leu-Leu-Glu-{AMC})
inactive: activation [1] 2.33% | Potency [2] | Potency [3]

CC1C2=CC(=O)OC2(O)CC2C1C(OC(=O)c1ccccc1)C(OC(=O)c1ccccc1)C1(O)C2(C)CCC(O)C1(C)C(=O)O (stereo not given)
inactive: activation [1] 26.7% | Potency [2] | Potency [3]

CC1COC(Nc2ccc3ncnc(Nc4ccc(OCc5nccs5)c(Cl)c4)c3c2)=N1 (stereo not given)
inactive: activation [1] 13.4% | Potency [2] | Potency [3]
